Unmarked numbers belong to inactive results. Activity calls are given as the source filed them. Rule as the data show it: active = inhibition score above about 11; inactive = the rest.

The assay in a line: S. cerevisiae short- and long-term growth effects – BY4741, OD595, 24 h, dose response (AID 489042). The following applies: active compounds read high.
Take `Cn1c(=O)[nH]c2nncnc2c1=O`: the inhibition score is 0.

Take `Oc1cccc2nc3ccccc3nc12`: the inhibition score was 21 (active).

With `O=c1[nH]c(O)c(C=Nc2ccc(F)c(Cl)c2)c(=O)[nH]1`, the inhibition score is 0.

On to `Cn1c(O)c(C(=Nc2ccc(F)cc2)c2ccccc2Cl)c(=O)n(C)c1=O`, for which the inhibition score was 10.

In the case of `OCC[n+]1c2ccccc2nc2ccc(N3CCOCC3)cc21`, the inhibition score was 0.

Turning to `C[C@]12CCC3C(CC[C@H]4C[C@H](O)CC[C@]34C)C1CCC2=O` (stereo not given in full), the inhibition score is 0.

`C[C@]12CCC3C(CC[C@H]4C[C@@H](O)CC[C@]34C)[C@H]1CC[C@H]2O` (stereo not given in full): the inhibition score was 0.

As to `C[C@]12CCC3C(CC[C@H]4C[C@H](O)CC[C@]34C)C1C[C@@H](CCCCl)[C@@H]2O` (stereo not given in full), the inhibition score is 10.

On to `C[C@]12CCC3C(CC[C@H]4C[C@@H](O)CC[C@]34C)C1CC[C@@H]2OC(=O)[C@H](N)CCCCN` (stereo not given in full), for which the inhibition score was 0.

With `C=C1C(O)[C@@H]2O[C@]3(CC[C@H](/C=C/C(C)[C@@H]4CC(C)=CC5(O[C@H](C[C@@](C)(O)C(=O)O)CCC5O)O4)O3)CC[C@H]2O[C@@H]1C(O)CC(C)[C@H]1OC2(CCCCO2)CCC1C` (stereo not given in full), the inhibition score is 21 (active).

With `CNc1ccc2nc3ccccc3[n+](C)c2c1`, the inhibition score is 0.

For the molecule `C[n+]1c2ccccc2nc2ccc(NCCO)cc21`, the inhibition score is 0.

As to `CC(=O)O[C@H]1CCC2C3CC[C@H]4[C@@H](O)[C@H](O)CC[C@]4(C)C3CC[C@@]21C` (stereo not given in full), the inhibition score is 0.

Consider `C#C[C@]1(O)[C@H](O)CC2C3CC[C@H]4C[C@@H](O)CC[C@]4(C)C3CC[C@@]21C` (stereo not given in full), for which the inhibition score was 0.

For `Nc1cc2nc3ccccc3nc2cc1N`, the inhibition score was 0.

The values are drawn from PubChem BioAssay AID489042 (NMMLSC, 2010).
